Screen size: about 220,000 compounds; about 830 (0.38%) were called active.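 The calls were made as follows: active = compound inhibiting the enzyme by more than half at any dose during confirmatory dose-response retesting; inconclusive = strong single-dose inhibitors picked by rank but not retested; inactive = the rest.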 A selection follows. Measured potencies and affinities stand elsewhere.
The compounds below were run against Leucine aminopeptidase (Plasmodium falciparum (isolate 3D7)) (UniProt Q8IL11) (assay: P. falciparum M17LAP inhibitors, primary screen, biochemical, fluorogenic H-Leu-NHMec substrate, 1536-well (AID 1619;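 also: plate controls were full reaction with DMSO carrier for no effect and no enzyme background for full effect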)). Settings: recombinant M17LAP, H-Leu-NHMec fluorogenic kinetic assay; at 30 µM; hits give high values.
Sequence of Leucine aminopeptidase (Plasmodium falciparum (isolate 3D7)) (Q8IL11 whole entry, looked up): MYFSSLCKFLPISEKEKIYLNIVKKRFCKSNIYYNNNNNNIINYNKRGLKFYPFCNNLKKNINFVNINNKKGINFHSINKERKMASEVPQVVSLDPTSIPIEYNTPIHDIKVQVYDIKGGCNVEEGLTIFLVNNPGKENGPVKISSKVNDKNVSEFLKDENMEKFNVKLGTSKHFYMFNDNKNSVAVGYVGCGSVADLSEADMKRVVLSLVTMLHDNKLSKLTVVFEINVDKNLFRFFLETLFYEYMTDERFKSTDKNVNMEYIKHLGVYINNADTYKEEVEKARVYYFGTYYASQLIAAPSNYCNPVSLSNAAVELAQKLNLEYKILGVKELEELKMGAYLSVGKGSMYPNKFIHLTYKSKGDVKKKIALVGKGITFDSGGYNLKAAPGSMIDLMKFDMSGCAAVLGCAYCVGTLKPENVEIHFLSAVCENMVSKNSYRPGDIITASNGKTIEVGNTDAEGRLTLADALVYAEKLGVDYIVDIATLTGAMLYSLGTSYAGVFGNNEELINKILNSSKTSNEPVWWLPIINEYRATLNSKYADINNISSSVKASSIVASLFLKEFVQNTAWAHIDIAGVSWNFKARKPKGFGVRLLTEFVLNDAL

inhibition, inactive:
CC(=O)c1cc(-c2ccccc2)n(CC(=O)N2CCC(N3CCCCC3)CC2)c1C 5.06%, CCOCc1nc(C)c(Cl)c(NS(=O)(=O)c2ccc(N)cc2)n1 -2.71%, CCCCCCCCn1c(N2CCN(c3cccc(Cl)c3)CC2)nc2c1c(=O)[nH]c(=O)n2C 0.06%, COc1ccc(NC(=O)CSc2nc3c(c(=O)[nH]2)CCC3)cc1OC 7.54%, COc1ccc2nc(SCC(=O)Nc3ccc4c(c3)CCC4)[nH]c2c1 5.26%, Cc1ccc(NC(=O)CSc2n[nH]c(-c3ccncc3)n2)cc1C 13.3%, CCCn1c(SCC(=O)Nc2ccc3c(c2)CCC3)n[nH]c1=O 24.5%, CCOC(=O)c1ccc(NC(=O)CSc2nc(SC)ns2)cc1 4.11%, COc1ccc(C(=O)CNc2ccc(C)cc2C)cc1 -4.8%, O=C(CSc1nc2nn(-c3ccccc3)c(=O)c-2c2n1CCCCC2)NCCc1ccccc1 -13.9%, O=C(Nc1cc2c(oc1=O)CCCC2=O)c1ccccc1 1.43%, COc1cccc(C2C(C(=O)Nc3ccccc3)=C(C)N=c3s/c(=C/c4ccc(OCC(=O)O)cc4)c(=O)n32)c1 (centres undefined) 55.7%, CC1=C(C(=O)Nc2ccccc2)C(c2ccc(Cl)cc2)n2c(s/c(=C/c3cccc(OCC(=O)O)c3)c2=O)=N1 (centres undefined) 4.09%, N=C1N(/N=C/c2ccccc2)C(=Nc2ccccc2)C(=S)N1c1ccccc1 16.1%, O=C1CC(N2CCC(c3nc4ccccc4s3)CC2)C(=O)N1Cc1ccccc1 (centres undefined) -10.9%, CCN(c1ccccc1)S(=O)(=O)c1ccc2[nH]c(=O)[nH]c2c1 -1.87%, Cc1cccc(N(C)S(=O)(=O)c2ccc3[nH]c(=O)c(=O)[nH]c3c2)c1 53.7%, O=C(CSc1ccc2nnc(-c3ccccn3)n2n1)Nc1ccc2c(c1)OCO2 7.14%, CCOC(=O)N1CCC(NC(=O)C2CCCN(S(C)(=O)=O)C2)CC1 (centres undefined) 5.41%, COCCOC(=O)C1=C(C)NC(=O)NC1c1c(F)cccc1Cl (centres undefined) -12.3%, O=C(Cn1cc([N+](=O)[O-])cn1)Nc1cccnc1 1.1%, Cc1sc(NC(=O)c2cccs2)c(C(=O)OC(C)C)c1C 9.67%, COC(=O)c1c(NC(=O)C2CC=CCC2C(=O)O)sc(C(N)=O)c1C (centres undefined) 51.5%, CCOC(=O)c1c(NC(=O)C2CC=CCC2C(=O)O)sc(C)c1CC (centres undefined) 5.22%, CC(=O)Nc1sc(C)c(C)c1C(=O)OC(C)C 14.2%, COc1ccc(CCNC(=O)C2CC(=O)N(c3ccc(Br)cc3)C2)cc1OC (centres undefined) 3.2%, Cc1ccnc2ccc(SC(F)(F)F)cc12 1.01%, CC(=O)c1cccc(NC(=O)CN2C(=O)C3C4C=CC(C4)C3C2=O)c1 (centres undefined) 31.7%, COC(=O)c1cccc(NC(=O)COC(=O)CSc2nc(C)cc(C)n2)c1 5.31%, Cc1cc(C(F)(F)F)nc(SCC(=O)Nc2ccccc2)n1 -7.44%, COc1cccc(NC(=O)CSc2nc(N)cc(N)n2)c1 47.2%, Cn1ccnc1SCC(=O)Nc1cccc(C(F)(F)F)c1 15.9%, Cc1cccc(NC(=O)CSc2nc(N)cc(N)n2)c1 34.4%, CCOC(=O)c1ccc(NC(=O)CN2C(=O)C3C4C=CC(C4)C3C2=O)cc1 (centres undefined) 28.7%, COC(=O)c1cccc(NC(=O)CSc2nnc(C)n2C)c1 12.6%, CCCNC(=O)Nc1ccc(C(F)(F)F)cc1 6.33%, CC1(C)CC(=O)c2cnc(NC(=O)CSc3nc4ccccc4o3)nc2C1 8.26%, NC(=O)c1cc(-c2ccncc2)nc2ccc(Cl)cc12 8.6%, Cn1c(=O)n(C)c2cc(S(=O)(=O)Nc3ccccc3O)ccc21 -0.99%, C/C(=C1/SC(N2CC(C)OC(C)C2)=NC1=O)c1ccccc1 (centres undefined) 1.49%, Cc1ccc(S(=O)(=O)Nc2nc(C)cc(NCCN)n2)cc1 -5.52%, CCOC(=O)N1CCN(CCC(=O)Nc2ccc(OC)cc2)CC1 5.12%, Cc1ccc2nsnc2c1S(=O)(=O)Nc1cccc2nsnc12 2.26%, Cc1cc(C)c(S(=O)(=O)Nc2cccc3nsnc23)c(C)c1 3.04%, COC(=O)c1cc(C#N)c(NCc2ccccc2)nc1C -1.82%, Cc1nn(C)cc1CN(C)C(=O)c1cc(COc2ccc(F)cc2F)on1 -16.1%, O=C1OCC2OC(O)C(O)C(O)C2OC(=O)c2cc(O)c(O)c(O)c2-c2c(O)c(O)c3oc(=O)c4c(c(O)c(O)c5oc(=O)c2c3c54)-c2c1cc(O)c(O)c2O (centres undefined) 20.8%, COc1cccc(NC(=O)Cn2c(=O)n(CCC(=O)NCc3ccco3)c(=O)c3ccccc32)c1 -7.32%, CCn1c(N2CCN(CC(=O)c3c(C)n(C)c4ccccc34)CC2)nc2c1c(=O)[nH]c(=O)n2C 16.3%, CN(Cc1nc(Cc2ccccc2F)no1)CC1(N2CCOCC2)CCCCC1 -3.08%, CN(Cc1cc2ccccc2[nH]c1=O)C(=O)COc1ccccc1 -2.37%, O=C1C2CC=C(Cl)CC2C(=O)N1CCc1ccccc1 (centres undefined) 51.8%, O=C1C2CC=C(Cl)CC2C(=O)N1CCC[n+]1ccccc1 (centres undefined) -3.64%, CCOC(=O)N1CCN(C(c2ccc(F)cc2)c2sc3nc(C)nn3c2O)CC1 (centres undefined) -1.83%, CCO/N=C(/C)c1c(O)c(C)c(-c2ccccc2)n(-c2ccccc2)c1=O 45.5%, C=CCO/N=C(\C)c1c(O)c(C)c(-c2ccccc2)n(-c2ccccc2)c1=O 54%, CC(=O)c1c(O)c(C)c(-c2ccccc2)n(-c2ccccc2)c1=O 31.5%, C/C(=N/O)c1c(O)c(C)c(-c2ccccc2)n(-c2ccccc2)c1=O 46.8%, COc1cc(/C=N/NC(=O)c2sc(N)c(C#N)c2C)ccc1O 3.64%, COc1ccc(Cn2c(SC)nc3ccccc32)cc1[N+](=O)[O-] -7.5%, CCCn1nnc(NC(=O)c2ccc(Br)cc2)n1 -4.35%, Cc1ccsc1/C=N/NC(=O)CSCc1ccc(Cl)cc1 3.08%, Cc1cc(C)c(S(=O)(=O)Nc2c(C)[nH]c(=O)[nH]c2=O)c(C)c1 -3%, Cc1cccc2cc(CN(Cc3ccc(F)cc3)C(=O)N3CCOCC3)c(=O)[nH]c12 6.9%, COc1cccc(Nc2nnc(SCC(=O)N3CCOCC3)s2)c1 31.6%, O=C(Cc1cccs1)Nc1nnc(SCC(=O)N2CCCCC2)s1 4.31%, CN1/C(=C\C(=O)CSc2nnc(N)s2)C(C)(C)c2ccccc21 30.2%, CN1/C(=C\C(=O)CSc2nnc(NCc3ccccc3)s2)C(C)(C)c2ccccc21 -5.09%, COc1ccccc1Nc1nnc(SCC(=O)N2CCCC2)s1 28.9%, CC1CCCC(C)N1C(=O)CSc1nnc(NC(=O)c2cccs2)s1 (centres undefined) 35.8%, COc1ccc(NC(=O)COC(=O)C2=COCCO2)cc1OC -5.64%, O=C(CN1CCCCC1)NC(=O)NCc1ccccc1 -1.39%, C=CCNC(=O)C(=O)c1cccn1-c1ccsc1C(=O)OC 1.96%, CCOP(=O)(OCC)C(Nc1cccc([N+](=O)[O-])c1)c1ccccc1 (centres undefined) -1.19%, CC(C)CSc1nnc2[nH]c(=O)cc(N)n12 -1.75%, CCOC(=O)c1oc2cc(O)ccc2c(=O)c1-c1ccc(OC)cc1 14.6%, COC(=O)N/N=C/c1c[nH]c2ccccc12 14.5%, Fc1c(F)c(F)c(N/N=C/c2c[nH]c3ccccc23)c(F)c1F -1.25%, COc1cccc(NC(=O)Nc2nnc(CC(=O)NCc3ccccc3)s2)c1 8.42%, COc1ccc(NC(=O)CSc2ncc(-c3ccc(F)cc3)n2Cc2ccco2)cc1 -16.2%, CCCOC(=O)c1c(NC(=O)C2CCCO2)sc(C(=O)OC)c1C (centres undefined) 8.59%, COc1ccc(-c2ccnc(SCC(=O)Nc3ccccn3)n2)cc1 7.81%, Cc1cc(-c2ccccc2)nc(SCC(=O)N2CCCC2)n1 1.7%, O=C(CSc1nc(O)cc(=O)n1-c1ccccc1)Nc1ccccn1 14.8%, CC1CCCCN1C(=O)CSc1nc(-c2ccccc2)cn1N (centres undefined) 14.6%, O=C(N1CCC(O)(c2cccnc2)CC1)C12CC3CC(CC(C3)C1)C2 3.02%, Cc1oc(C(C)(C)C)cc1C(N)=O 5.9%, Cc1c(N(C(=O)CNC(=O)c2ccccc2)C2(C(=O)NC3CCCCC3)CCCCC2)c(=O)n(-c2ccccc2)n1C -1.39%, Clc1ccc(Nc2ccc(-n3ccnc3)nn2)cc1Cl 2.24%, Cc1cc(C(=O)NCc2cccs2)n(-c2ccccc2)n1 -1.13%, COc1ccccc1NC(=S)NC(=O)c1c(-c2ccccc2Cl)noc1C -2.71%, CC(C)NC(=O)/C(C#N)=C/c1ccc(N(C)C)o1 48.4%, CC(C)NC(=O)/C(C#N)=C\c1ccc(N(C)C)o1 38%, Cc1nn(CC(=O)N2CC(=O)Nc3ccccc32)c(C)c1[N+](=O)[O-] 1.29%

— PubChem BioAssay AID1619 (SRMLSC, 2009)
